# Bioassay records (PubChem BioAssay)
# In the library only some 32% were active in any assay of this set; here they are far more common.
# CYP2C19 activ: human CYP2C19 activators, primary screen, biochemical, luminescence; Cytochrome P450 2C19 (Homo sapiens), P33261; activation factor at 5 µM; AID 1025, 2008; 96,000 tested, under 10 active; recombinant CYP2C19, luciferin-H EGE luminescence; stronger effect = higher value; 0 = fully inhibited enzyme, 1 = untreated enzyme;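 active = activation factor of at least 2 at 5 µM in the primary screen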;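 also: 0 = wells with 2.5 mM tranylcypromine and 1 = vehicle-only wells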
# Target sequence (P33261 whole entry, looked up): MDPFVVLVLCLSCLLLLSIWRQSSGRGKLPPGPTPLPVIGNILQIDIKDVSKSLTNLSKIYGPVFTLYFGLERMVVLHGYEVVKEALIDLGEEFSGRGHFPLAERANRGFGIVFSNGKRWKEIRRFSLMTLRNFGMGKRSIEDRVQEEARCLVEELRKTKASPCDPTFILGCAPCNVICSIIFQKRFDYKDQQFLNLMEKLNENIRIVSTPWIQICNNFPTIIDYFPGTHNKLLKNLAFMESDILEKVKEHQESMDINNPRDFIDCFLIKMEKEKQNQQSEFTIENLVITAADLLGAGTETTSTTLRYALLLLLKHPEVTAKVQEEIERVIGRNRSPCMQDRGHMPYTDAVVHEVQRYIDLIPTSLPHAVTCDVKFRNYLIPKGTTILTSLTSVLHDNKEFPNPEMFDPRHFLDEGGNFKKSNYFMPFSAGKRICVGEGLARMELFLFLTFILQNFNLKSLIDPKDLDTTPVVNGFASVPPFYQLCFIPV
# PostGolgi ctrl: growth inhibition of yeast control strain, primary screen, counter-screen for post-Golgi transport modulator project; hit rate 5% among 98,000; inhibition, % at 10 µM; efflux-deficient yeast background strain, growth absorbance A615, 16 h
# PostGolgi yeast: phenotypic screen on post-Golgi transport, primary screen; post-Golgi transport phenotypic cell assay; inhibition, % at 10 µM; hit rate 0.9% among 98,000; AID 739, 2007;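 also: yeast cells grown in 1536-well plates; yeast grown about 18 h at 30C before absorbance read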
# CYP2C19 inh: blockers of cytochrome P450 2C19 activity – biochemical, luminescence, ADME assay, primary screen; P33261; CYP2C19 Supersomes, luciferin-H EGE luminescence, 30 min; inhibition, % at 5 µM; hit rate 21% among 96,000;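 active = CYP2C19 inhibition above a set limit at 5 µM in the primary screen, cut at about 50% in these data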;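 also: plate controls were negative control wells for no effect and 2.5 mM tranylcypromine positive control for full effect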
# CYP2C9 activ: human CYP2C9 activators, primary screen, biochemical, luminescence | hit rate 1.4% among 96,000 | AID 1024, 2008 | Cytochrome P450 2C9 (Homo sapiens), P11712 | recombinant CYP2C9, luciferin-H conversion; stronger effect = higher value; factor 1 = untreated enzyme, 0 = blocked | activation factor at 5 µM;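 active = activation factor of 2 or more for CYP2C9 at a 5 µM dose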;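 also: 0 = sulfaphenazole-blocked wells and 1 = vehicle-only wells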
# CYP2C9 inh: blockers of cytochrome P450 2C9 activity – biochemical, luminescence, ADME assay, primary screen; P11712; CYP2C9 Supersomes, luciferin-H conversion; inhibition, % at 5 µM; hit rate 20% among 96,000; AID 777, 2007;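 active = blocking of liver enzyme CYP2C9 beyond about 50% at 5 µM, limit read from the data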
# The depositor's hits bear a star; nt = no result given. Rule as the data show it, unless noted: active = inhibition above about 30%; inactive = the rest.
SMILES,CYP2C19 activ,PostGolgi ctrl,PostGolgi yeast,CYP2C19 inh,CYP2C9 activ,CYP2C9 inh
Cc1ccnc2nc(C(=O)Nc3ccc(N4CCOCC4)cc3)nn12,0.5,7.1,15.9,54.2*,0.9,7.0
CCOc1ccccc1N1CCN(C(=O)c2c(C)noc2C)CC1,0.9,15.6,-5.2,10.5,1,3.0
COc1cc2c(cc1NC(=O)C(c1ccccc1)c1ccccc1)CCCC2,0.2,5.4,-7.5,83.1*,0,95.9*
Cn1cc(SCC(=O)Nc2ccc3c(c2)OCCO3)c2ccccc21,0.4,2.6,1.3,62.8*,0.6,42.7
Clc1ccc(OCCSc2ncccn2)cc1,0.7,1.0,0.7,28.7,0.8,20.3
Cc1cc(NC(=O)COC(=O)c2ccc(S(=O)(=O)N3CCCc4ccccc43)cc2)no1,0.5,-13.2,1.1,45.6,0.3,66.2*
Cc1cccc(-c2nnc3sc(-c4ccccc4)nn23)c1,0.7,22.7,-4.7,29.2,0.9,11.8
c1ccc(-c2nc3ccccc3o2)nc1,0.8,1.2,-29.8,19.0,1.1,-8.8
COc1ccc(S(=O)(=O)N(CCN2CCOCC2)Cc2cc(OC)ccc2OC)cc1,0.2,-1.4,-3.2,81.4*,0.9,10.6
O=C(NCCc1csc(-c2ccccc2)n1)c1ccc(Br)o1,0,34.5*,-5.6,100.3*,0.4,61.3*
CCN(CC)c1ccc(C2Nc3cccc4cccc(c34)N2)c(O)c1,0.8,nt,nt,24.2,1.2,-15.7
O=C(NC1CCCC1)c1ccc(CS(=O)(=O)c2ccc(Br)cc2)o1,0.9,18.3,-2.2,10.5,0.1,86.2*
O=C(C1CCN(S(=O)(=O)c2cccc3cccnc23)CC1)N1CCN(c2ccc(Cl)cc2)CC1,0.1,16.5,-0.6,85.2*,2.3*,-132.5
CC1CCCN(C(=O)c2cc(F)c(F)cc2Cl)C1 (configuration not stated),1,1.6,-4.5,1.9,1.1,-12.3
O=C(Nc1ccc(S(=O)(=O)N2CCCCC2)cc1)c1ccccc1Cl,0.8,17.5,-11.7,22.4,0.7,33.4
Cc1nn2c(-c3ccc(Cl)cc3Cl)nnc2s1,0.5,33.5*,-20.9,51.7*,0.9,12.6
CC(C)(C)NC(=O)NC(=O)COC(=O)c1cc(=O)[nH]c2ccccc12,0.8,7.8,-24.4,15.3,0.6,35.2
COc1ccccc1NC(=O)CCSc1nnnn1C,0.9,16.5,12.6,7.2,1,-3.4
Cc1csc(OCc2ccc(C#N)cc2)n1,0.1,6.4,-11.0,93.1*,0.8,23.9
O=C(OC1CSc2nc3ccccc3n2C1)c1ccco1 (configuration not stated),0.9,3.9,-0.5,12.7,0.9,7.8
CC(C)CNC(=S)NNC(=O)c1csc2ccccc12,0.8,-4.2,-2.2,23.5,1.1,-7.5
COc1ccc(OC)c(NC2c3ccccc3C(=O)N2Cc2ccc3c(c2)OCO3)c1 (configuration not stated),0.6,24.6,-1.9,43.3,0.6,41.8
Cn1c(SCC(N)=O)nnc1C1CCN(S(=O)(=O)c2ccccc2C(F)(F)F)CC1,1,-4.0,2.8,-4.7,2*,-103.4
COc1ccc(S(=O)(=O)NC(C)C(=O)Nc2ccccc2C(F)(F)F)cc1 (configuration not stated),0.7,-1.5,-4.0,33.1,1.3,-25.0
O=S1(=O)C[C@@H](N2CCOCC2)[C@H](N2CCOCC2)C1,nt,4.1,-2.5,nt,nt,nt
SMILES,CYP2C19 activ,PostGolgi ctrl,PostGolgi yeast,CYP2C19 inh,CYP2C9 activ,CYP2C9 inh
OC1CCCCC1Sc1nc2ccccc2s1 (configuration not stated),0.3,11.8,2.0,65.8*,0.6,39.9
COc1nc(N)c(S(=O)(=O)c2ccccc2)cc1C#N,0.6,-2.7,17.3,39.1,2.4*,-143.2
CN(C(=S)Nc1ccc(F)cc1)C1(c2ccccc2Cl)CCCCC1=O (configuration not stated),0.2,35.7*,8.9,82.8*,0.8,24.2
O=C(C1CC(c2ccccc2O)=NO1)N1CCc2ccccc2C1 (configuration not stated),0.4,19.4,3.8,61.9*,0.7,33.5
CC1(C)CC(=O)c2cc(OCC(=O)N3CCN(c4ccccc4F)CC3)ccc2O1,0.3,14.5,-0.9,67.6*,0.5,49.1
Fc1ccccc1/C=N/n1cnnc1,0.9,10.4,1.5,5.3,1,0.1
O=C(COc1ncnc2ccccc12)NCCC1=CCCCC1,0.5,18.6,-4.6,54.1*,0.7,26.8
CCOc1cc(NC(=O)c2ccccc2[N+](=O)[O-])c(OCC)cc1NC(=O)CC(C)C,1,-6.6,1.1,-4.6,1,-4.8
COCC(=O)NC1CCN(CC(=O)Nc2ccc(OC)cc2[N+](=O)[O-])CC1,0.8,5.6,3.8,15.7,1.2,-19.7
O=C(NCc1cccs1)C1CCN(c2nccs2)CC1,0.2,2.2,-2.4,84.3*,0.4,55.6*
COC(=O)c1onc(-c2ccccc2)c1C(=O)OC,0.3,6.2,6.0,71.9*,0.8,18.0
O=C1C(=O)N(CCCn2ccnc2)C(c2cccnc2)/C1=C(/O)c1ccc(F)cc1 (configuration not stated),1,nt,nt,-1.6,0.1,89.4*
Cn1c(=O)c2c(nc(N3CCN(c4ccccn4)CC3)n2Cc2ccccc2Cl)n(C)c1=O,0.6,33.0*,-1.1,35.2,0.6,44.7
O=C1c2ccccc2C(Nc2cccnc2)N1Cc1ccc2c(c1)OCO2 (configuration not stated),0.4,-7.3,-0.2,57.0*,0.7,29.2
O=C(O)CCn1c(=O)sc2ccccc21,1.1,-2.7,2.1,-13.3,1,-2.1
COCCn1c(SCc2cnc(-c3ccccc3)s2)nnc1-c1ccncc1,0.2,11.4,7.2,81.8*,0.7,32.4
COc1ccc(-n2c(NC(=O)c3ccc(Br)o3)c(C#N)c3nc4ccccc4nc32)cc1,1,3.4,-0.3,2.4,0.2,78.9*
O=S(=O)(c1ccccc1)c1nc(-c2ccccc2)oc1N1CCCCC1,0.8,21.2,4.7,20.3,1.2,-22.3
COc1ccc2[nH]c(=O)c(CN(CC3CCCO3)C(=O)Nc3ccccc3OC)cc2c1 (configuration not stated),0.8,-1.0,-14.8,24.9,0.7,29.8
